Results as given in PubChem BioAssay (EPA / NIEHS).
Records with an inconclusive call do not appear. Calls of active or inactive are those of the source. How the source made its calls, unless noted: active means hit-call score of the fitted dose curve at least 0.9, where 1 is the maximum; inactive means score below 0.9.

Tests used:
[1] = ATG_TAL_CIS: Attagene CIS-FACTORIAL HepG2 Assay for human TAL Basal Promoter (AID 2282966); conditions: HepG2 Attagene cis-factorial TAL promoter reporter; actives raise or lower the signal;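 further: background control endpoint measuring basal TAL promoter reporter mRNA not a specific factor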
In short: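 In this cell-based multiplex, HepG2 liver cells bearing cis-promoter reporter constructs are dosed for 24 hours. Total RNA is reverse-transcribed and amplified, labelled fragments are sized by capillary electrophoresis, and signal changes are fitted bidirectionally versus DMSO.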

[2] = ATG_TGFb_CIS: Attagene CIS-FACTORIAL HepG2 Assay for human Transforming Growth Factor (TGF) (AID 2282967); conditions: HepG2 Attagene CIS TGFb reporter, mRNA transcription; actives raise or lower the signal
In short: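 Cells were dosed for 24 hours, after which total RNA was reverse-transcribed and reporter sequences amplified, labeled and sized by capillary electrophoresis. Activity was fitted in both directions against DMSO.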

[3] = ATG_VDRE_CIS: Attagene CIS-FACTORIAL HepG2 Assay for human Vitamin D Receptor Element (VDRE) (AID 2282968); conditions: HepG2 VDRE cis-reporter transcription, actives raise or lower the signal
In short: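 RT-PCR/CE readout of reporter mRNA; HepG2, transient transfection, 24 h dosing; DMSO baseline; bidirectional analysis.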

[4] = target: Nuclear receptor subfamily 1 group I member 3 (Homo sapiens) (UniProt Q14994); assay: ATG_CAR_TRANS: Attagene TRANS-FACTORIAL HepG2 Assay for human Constitutive Androstane Receptor (CAR) (AID 2282969; active means hit-call score of the fitted dose curve at least 0.9, where 1 is the maximum;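 further: activators raise reporter mRNA above DMSO so AC50 marks induction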); conditions: HepG2 Attagene TRANS-FACTORIAL CAR reporter
Nuclear receptor subfamily 1 group I member 3 (Homo sapiens), sequence (Q14994 whole entry, looked up, the tested form may be a part): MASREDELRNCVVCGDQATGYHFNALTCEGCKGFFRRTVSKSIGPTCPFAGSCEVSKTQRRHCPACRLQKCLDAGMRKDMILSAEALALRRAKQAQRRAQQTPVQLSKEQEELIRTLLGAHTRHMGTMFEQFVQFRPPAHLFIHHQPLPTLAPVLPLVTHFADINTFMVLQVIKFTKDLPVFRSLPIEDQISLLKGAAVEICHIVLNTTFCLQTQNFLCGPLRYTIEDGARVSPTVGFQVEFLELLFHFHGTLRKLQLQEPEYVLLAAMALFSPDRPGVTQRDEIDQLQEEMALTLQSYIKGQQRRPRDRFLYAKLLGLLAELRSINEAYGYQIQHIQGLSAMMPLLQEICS
In short: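 HepG2 cells transiently transfected with multiplexed GAL4-UAS reporter units expressing chimeric NR-Gal4 proteins; compound exposure 24 h. Reporter mRNA measured by RT-PCR, 6-FAM labelling, HpaI digestion and capillary electrophoresis; gain-of-signal fitted against DMSO baseline.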

[5] = target: Estrogen receptor (Homo sapiens) (UniProt P03372); assay: ATG_ERa_TRANS: Attagene TRANS-FACTORIAL HepG2 Assay for human Estrogen Receptor alpha (ERa) (AID 2282970; active means hit-call score of the fitted dose curve at least 0.9, where 1 is the maximum); conditions: HepG2 Attagene TRANS ERa GAL4 reporter, mRNA
Estrogen receptor (Homo sapiens), sequence (P03372 whole entry, looked up, the tested form may be a part): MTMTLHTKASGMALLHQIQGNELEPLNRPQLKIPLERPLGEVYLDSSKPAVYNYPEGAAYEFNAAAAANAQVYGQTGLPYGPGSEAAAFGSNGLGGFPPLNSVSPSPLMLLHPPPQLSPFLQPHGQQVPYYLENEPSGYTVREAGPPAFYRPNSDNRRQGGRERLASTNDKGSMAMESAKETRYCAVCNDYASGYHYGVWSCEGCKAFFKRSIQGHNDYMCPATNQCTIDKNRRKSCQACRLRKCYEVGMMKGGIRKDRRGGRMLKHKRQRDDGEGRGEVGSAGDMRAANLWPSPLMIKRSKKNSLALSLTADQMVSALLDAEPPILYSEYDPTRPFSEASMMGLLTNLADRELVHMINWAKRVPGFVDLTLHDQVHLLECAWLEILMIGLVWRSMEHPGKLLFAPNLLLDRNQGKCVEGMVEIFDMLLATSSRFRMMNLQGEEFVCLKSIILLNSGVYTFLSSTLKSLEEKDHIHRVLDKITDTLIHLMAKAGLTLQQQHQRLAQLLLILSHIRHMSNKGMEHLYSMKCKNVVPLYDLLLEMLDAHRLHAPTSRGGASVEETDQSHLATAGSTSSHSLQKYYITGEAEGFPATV
In short: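 After 24 h of compound treatment, RNA from HepG2 cells bearing transfected GAL4-UAS reporter constructs is converted to cDNA, amplified and fluorescently labelled. Capillary electrophoresis resolves the ERa-linked reporter; DMSO serves as negative control.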

[6] = target: X-box-binding protein 1 (Homo sapiens) (UniProt P17861); assay: ATG_Xbp1_CIS: Attagene CIS-FACTORIAL HepG2 Assay for human X-box Binding Protein 1 (XBP1) (AID 2282972); conditions: HepG2 XBP1 cis-element reporter, Attagene multiplex; actives raise or lower the signal
X-box-binding protein 1 (Homo sapiens), sequence (P17861 whole entry, looked up): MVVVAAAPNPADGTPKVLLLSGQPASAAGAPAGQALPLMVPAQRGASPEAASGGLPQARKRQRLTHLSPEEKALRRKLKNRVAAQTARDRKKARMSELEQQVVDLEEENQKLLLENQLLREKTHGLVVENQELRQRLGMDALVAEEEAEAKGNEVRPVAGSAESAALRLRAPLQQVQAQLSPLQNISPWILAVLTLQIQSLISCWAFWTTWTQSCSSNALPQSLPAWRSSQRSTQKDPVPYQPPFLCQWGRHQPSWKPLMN
In short: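 After a 24-hour chemical exposure of HepG2 cells carrying cis-regulated reporters, reporter mRNA levels are assessed. Quantification uses RT-PCR, 6-FAM labelling and capillary electrophoresis. Gain- or loss-of-signal is fitted against DMSO.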

[7] = ATG_M_19_TRANS: Attagene TRANS-FACTORIAL HepG2 Assay for M19 Transcription Factor (Internal Marker) (AID 2282974; active means hit-call score of the fitted dose curve at least 0.9, where 1 is the maximum); conditions: HepG2 Attagene TRANS-FACTORIAL M19 internal marker reporter
In short: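 Multiplexed TRANS format: HepG2 liver cells bearing transient GAL4-UAS reporter units, chemical treatment 24 h, reporter transcripts quantified by RT-PCR plus capillary electrophoresis. DMSO defines baseline.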

[8] = target: Steroid hormone receptor ERR1 (Homo sapiens) (UniProt P11474); assay: ATG_ERRa_TRANS: Attagene TRANS-FACTORIAL HepG2 Assay for human Estrogen-Related Receptor alpha (ERRa) (AID 2282971; active means hit-call score of the fitted dose curve at least 0.9, where 1 is the maximum); conditions: HepG2 Attagene TRANS reporter, ERRa transactivation
Steroid hormone receptor ERR1 (Homo sapiens), sequence (P11474 whole entry, looked up, the tested form may be a part): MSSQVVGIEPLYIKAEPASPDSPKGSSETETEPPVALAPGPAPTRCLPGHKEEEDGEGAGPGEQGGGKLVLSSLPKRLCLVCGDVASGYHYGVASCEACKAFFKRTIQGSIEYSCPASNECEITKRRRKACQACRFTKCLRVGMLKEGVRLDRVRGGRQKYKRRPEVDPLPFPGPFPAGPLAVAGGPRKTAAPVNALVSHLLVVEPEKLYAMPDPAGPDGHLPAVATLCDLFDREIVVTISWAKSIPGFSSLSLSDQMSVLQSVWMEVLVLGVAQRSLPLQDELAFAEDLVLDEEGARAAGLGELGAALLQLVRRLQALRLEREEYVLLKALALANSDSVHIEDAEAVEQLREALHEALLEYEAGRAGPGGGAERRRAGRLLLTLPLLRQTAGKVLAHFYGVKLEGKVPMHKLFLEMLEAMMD
In short: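 Transfected HepG2, 24 h dosing, ERRa-Gal4 chimera driving GAL4-UAS reporter. Readout: reporter mRNA via RT-PCR plus capillary electrophoresis (fluorescence). Positive direction vs DMSO control.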

[9] = ATG_GAL4_TRANS: Attagene TRANS-FACTORIAL HepG2 Assay for GAL4 (Internal Marker) (AID 2282976; active means hit-call score of the fitted dose curve at least 0.9, where 1 is the maximum); conditions: HepG2 Attagene TRANS GAL4 internal marker reporter
In short: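 RT-PCR/capillary electrophoresis readout of reporter mRNA. HepG2, transient MRTU transfection (GAL4-UAS reporters), 24 h compound exposure. Background-control endpoint, positive direction vs DMSO baseline.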

[10] = target: Glucocorticoid receptor (Homo sapiens) (UniProt P04150); assay: ATG_GR_TRANS: Attagene TRANS-FACTORIAL HepG2 Assay for human Glucocorticoid Receptor (GR) (AID 2282978; active means hit-call score of the fitted dose curve at least 0.9, where 1 is the maximum;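 further: activators score as hits since higher reporter transcript over DMSO is fitted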); conditions: HepG2 Attagene TRANS GR reporter, mRNA transcription
Glucocorticoid receptor (Homo sapiens), sequence (P04150 whole entry, looked up, the tested form may be a part): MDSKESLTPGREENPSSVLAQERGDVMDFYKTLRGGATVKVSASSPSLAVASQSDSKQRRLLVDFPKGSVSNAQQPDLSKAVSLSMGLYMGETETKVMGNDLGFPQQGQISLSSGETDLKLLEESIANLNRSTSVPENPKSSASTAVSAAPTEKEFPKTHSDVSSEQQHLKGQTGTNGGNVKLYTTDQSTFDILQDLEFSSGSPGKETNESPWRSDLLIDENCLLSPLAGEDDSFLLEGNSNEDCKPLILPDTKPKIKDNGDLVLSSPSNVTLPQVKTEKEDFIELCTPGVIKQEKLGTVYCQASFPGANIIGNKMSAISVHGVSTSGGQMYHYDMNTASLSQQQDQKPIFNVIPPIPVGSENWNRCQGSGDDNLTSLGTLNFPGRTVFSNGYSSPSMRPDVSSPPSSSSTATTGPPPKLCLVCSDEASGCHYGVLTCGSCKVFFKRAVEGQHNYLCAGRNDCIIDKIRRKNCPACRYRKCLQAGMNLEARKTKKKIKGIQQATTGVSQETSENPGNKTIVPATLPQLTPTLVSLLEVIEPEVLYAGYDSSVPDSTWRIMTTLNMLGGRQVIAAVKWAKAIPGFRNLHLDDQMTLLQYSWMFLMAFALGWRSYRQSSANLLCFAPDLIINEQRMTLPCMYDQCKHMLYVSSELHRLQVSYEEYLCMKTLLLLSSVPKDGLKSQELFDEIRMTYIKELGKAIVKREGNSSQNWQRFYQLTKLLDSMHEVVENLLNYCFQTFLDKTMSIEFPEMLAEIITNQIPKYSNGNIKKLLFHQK
In short: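 Transiently transfected HepG2 cells express chimeric NR-GAL4 proteins acting on GAL4-UAS reporter units. Compounds are applied for 24 h. mRNA induction over DMSO is measured by capillary electrophoresis.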

Measured: AC50

COC(=O)CCC(=O)OC
not listed: [8] | [9] | [10]
inactive: all other assays above

CCCC[C@H]1CN(CC2CCOCC2)C(=O)OC12CCN(C1(C)CCN(C(=O)c3c(C)ncnc3C)CC1)CC2
not listed: [5] | [9] | [10]
inactive: all other assays above

S=c1[nH]c2ccccc2s1
not listed: [5] | [7] | [8]
inactive: all other assays above

O=C(O)CN(CC(=O)O)CC(=O)O
inactive: [1] | [2] | [3] | [4] | [6] | [10]

CC(COCC(C)OC(=O)c1ccccc1)OC(=O)c1ccccc1 (centres undefined)
not listed: [5] | [7] | [9]
inactive: all other assays above

OCC(CO)n1cnc(-c2ccc(F)cc2)c1-c1ccnc(Oc2ccccc2)n1
not listed: [5] | [8] | [9]
inactive: all other assays above

O=C(N[C@@H](c1ccccc1)[C@@H]1CCCCN1)c1cccc(C(F)(F)F)c1Cl
inactive: [1] | [2] | [5] | [8] | [9]
active: [3] 20.4 µM | [6] 33 µM

O=NO
inactive: [1] | [2] | [3] | [4] | [6] | [9]

Oc1ccccc1O
active: [3] 27.5 µM | [6] 35.7 µM
inactive: [1] | [2] | [4] | [7] | [10]

c1ccc2occc2c1
inactive: [1] | [2] | [3] | [4] | [6]

Cc1c(C)c2c(c(C)c1O)CCC(C)(COc1ccc(CC3SC(=O)NC3=O)cc1)O2 (centres undefined)
active: [3] 13.9 µM
not listed: [8] | [9] | [10]
inactive: all other assays above

CCCCCCCC(=O)OC
inactive: [1] | [2] | [3] | [5] | [6] | [7]

CCCCOC(=O)CCCCC(=O)OCCCC
active: [10] 155 µM
inactive: [1] | [2] | [3] | [6] | [7]

Cc1occc(=O)c1O
inactive: [1] | [2] | [3] | [6] | [7] | [9]

CO[C@@H]1COCC[C@@H]1N[C@@H]1CC[C@@](C(=O)N2CCc3ncc(C(F)(F)F)cc3C2)(C(C)C)C1
inactive: [1] | [2] | [3] | [6] | [7] | [9]

CC1(C)C(=O)NC(=O)N1CO
active: [5] 123 µM
not listed: [4] | [8]
inactive: all other assays above

CC(C)OC(=O)C(C)(C)Oc1ccc(C(=O)c2ccc(Cl)cc2)cc1
inactive: [1] | [2] | [9] | [10]
active: [3] 27.6 µM | [5] 27.1 µM | [6] 54.4 µM

CC(=O)CC(c1ccccc1)c1c(O)c2ccccc2oc1=O (centres undefined)
inactive: [1] | [2] | [3] | [6] | [7] | [9]

C=CCc1ccc(OC)c(OC)c1
inactive: [1] | [2] | [3] | [6] | [7] | [10]

CN(C)C(=O)NC1(c2ccccc2)CCN(CCC[C@]2(c3ccc(Cl)c(Cl)c3)CCCN(C(=O)c3ccccc3)C2)CC1
inactive: [1] | [2] | [7]
active: [3] 2.75 µM | [6] 4.69 µM

CC(C)COC(=O)CCCCC(=O)OCC(C)C
inactive: [1] | [2] | [3] | [6] | [7]
